# The campaign covered roughly 310,000 compounds. About 14,000 (4.5%) showed an effect of 50% or more. The effect is printed as a negative number. The list comes from a sample in which strong results are over-represented; it also holds similar structures and randomly drawn compounds.
# Target: human ether-à-go-go-related gene (hERG) potassium channel (human, UniProt Q12809)
# Assay: primary screen, population patch clamp on CHO cells stably expressing hERG; higher = less effect of the substance
# 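Note: peak tail current of the secondary pulse compared with the same well before compound.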
# Chain of human ether-à-go-go-related gene (hERG) potassium channel (Q12809 whole entry, looked up): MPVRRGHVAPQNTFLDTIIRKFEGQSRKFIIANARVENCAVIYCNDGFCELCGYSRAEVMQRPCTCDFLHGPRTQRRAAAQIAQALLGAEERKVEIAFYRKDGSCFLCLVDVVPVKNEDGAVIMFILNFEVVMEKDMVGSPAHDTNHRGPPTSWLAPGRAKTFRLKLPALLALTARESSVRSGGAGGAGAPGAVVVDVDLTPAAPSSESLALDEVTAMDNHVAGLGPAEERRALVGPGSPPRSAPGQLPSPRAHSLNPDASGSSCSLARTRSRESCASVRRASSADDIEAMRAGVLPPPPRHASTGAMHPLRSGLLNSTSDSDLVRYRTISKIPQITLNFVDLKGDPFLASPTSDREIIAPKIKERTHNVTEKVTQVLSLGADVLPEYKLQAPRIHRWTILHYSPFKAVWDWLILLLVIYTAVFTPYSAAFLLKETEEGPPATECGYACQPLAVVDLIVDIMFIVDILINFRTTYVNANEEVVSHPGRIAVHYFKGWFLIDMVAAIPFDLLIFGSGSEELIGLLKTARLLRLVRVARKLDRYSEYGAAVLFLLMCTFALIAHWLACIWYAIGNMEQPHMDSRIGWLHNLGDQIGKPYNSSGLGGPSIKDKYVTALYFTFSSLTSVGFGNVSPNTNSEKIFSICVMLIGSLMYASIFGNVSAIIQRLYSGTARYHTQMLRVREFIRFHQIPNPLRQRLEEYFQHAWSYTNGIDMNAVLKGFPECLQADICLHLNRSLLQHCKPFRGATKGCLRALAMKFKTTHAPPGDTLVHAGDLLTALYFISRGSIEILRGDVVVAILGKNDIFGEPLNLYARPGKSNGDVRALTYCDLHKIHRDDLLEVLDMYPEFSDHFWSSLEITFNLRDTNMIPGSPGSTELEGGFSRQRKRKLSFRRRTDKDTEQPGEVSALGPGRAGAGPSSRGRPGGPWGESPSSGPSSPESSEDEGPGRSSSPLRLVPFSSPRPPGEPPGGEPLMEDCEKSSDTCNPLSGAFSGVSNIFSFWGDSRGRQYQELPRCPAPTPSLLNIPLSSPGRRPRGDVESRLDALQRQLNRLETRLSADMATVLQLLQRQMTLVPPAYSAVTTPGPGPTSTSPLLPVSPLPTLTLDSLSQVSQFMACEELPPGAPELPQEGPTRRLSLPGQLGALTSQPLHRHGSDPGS
row,SMILES,"hERG current change (%, negative = inhibition) at 10uM"
1,Cc1ccc(-n2ncc3c2CC(C)(C)CC3NC(=O)CCCN2CCCC2=O)cc1 (stereo not drawn),-1.21%
2,O=C(c1cccc([N+](=O)[O-])c1)N1CCN(Cc2ccc3c(c2)OCO3)CC1,-44.3%
3,Cc1cccc(-c2cc(C(=O)NCc3ccccn3)c3ccccc3n2)c1,-18%
4,COc1ccccc1/C=N/Nc1nc(C)c(C(C)=O)s1,5%
5,CN1CCN(C(=O)/C(=C/c2cccs2)NC(=O)c2ccco2)CC1,-70.5%
6,CC(=O)N1CCN(c2ncnc3sc(-c4ccccc4)cc23)CC1,-44.4%
7,O=C(COc1ccccc1)N1CCN(c2ncccn2)CC1,10.5%
8,O=C(Nc1cccc(Cl)c1N1CCOCC1)c1ccc(Br)o1,6.64%
9,CC(=O)c1ccc(OCC(=O)Nc2ccccc2N2CCCC2)cc1,-2.74%
10,Cc1ccc(S(C)(=O)=NS(=O)(=O)c2cccc3nsnc23)cc1 (stereo not drawn),7.47%
11,Cc1ccc(-c2cc(-c3ccccc3)c(C#N)c(Br)n2)cc1,-4.18%
12,COC(=O)c1ccc(NS(=O)(=O)c2ccc(SC)cc2)cc1,-2.34%
13,CC(=O)Nc1cccc(NC(C)=O)n1,19.6%
14,CN(CCCC(=O)Nc1ccc(OC(F)F)cc1)S(=O)(=O)c1ccc(F)cc1,-71.3%
15,CC1CCCN(CCOc2ccc3ccccc3c2Br)C1.O=C(O)C(=O)O (stereo not drawn),-69%
16,COc1ccc(CNCCc2ccc([N+](=O)[O-])cc2)c(OC)c1OC.O=C(O)C(=O)O,-68.9%
17,O=C(CN1CCN(C(=O)C2CCCO2)CC1)Nc1cc(Cl)ccc1Cl (stereo not drawn),-61.9%
18,OCC1CCCN(Cc2ccc(-c3ccccc3)cc2)C1 (stereo not drawn),-28.4%
19,Cc1ccc(C)c2[nH]c(=O)c(CN(CC3CCCO3)C(=O)NC3CCCCC3)cc12 (stereo not drawn),-2.81%
20,O=C(O)c1ccc(Oc2ccc(S(=O)(=O)c3ccc(C(=O)O)c(C(=O)O)c3)cc2)cc1,9.42%
21,O=C(COc1cc(Cl)c(Cl)cc1Cl)N1CCN(c2ccccn2)CC1,16%
22,COc1cccc(C(C(=O)NC2CCCC2)N(Cc2cccnc2)C(=O)Cc2cccs2)c1 (stereo not drawn),-5.67%
23,CC(C)c1ccccc1NS(=O)(=O)c1cccs1,17.8%

row,SMILES,"hERG current change (%, negative = inhibition) at 10uM"
1,CC(=O)c1ccc(N2CCN(C(=O)Nc3ccc(Cl)cc3)CC2)cc1,-8.35%
2,COC(=O)C1=C(C)N=C2SC(C)C(=O)N2C1c1cccs1 (stereo not drawn),7.16%
3,CS(=O)(=O)Nc1ccc(C(=O)CC(=O)Nc2ccc([N+](=O)[O-])cc2)cc1,-60.7%
4,COc1ccccc1-n1cc(CN2CCN(C3CCCC3)C(CCO)C2)cn1 (stereo not drawn),-15.3%
5,Cc1onc(-c2ccccc2Cl)c1C(=O)N1CCN(C(=O)c2ccco2)CC1,-16%
6,O=C(CNS(=O)(=O)/C=C/c1ccccc1)OC1CCOC1=O (stereo not drawn),15.9%
7,S=c1[nH]nc(Nc2cccc3ccccc23)s1,16.3%
8,Cc1ccc(C(=O)N/C(=C/c2cccs2)C(=O)NCC2CCCO2)cc1 (stereo not drawn),-9.01%
9,Nc1ccc(C(=O)N2CCN(S(=O)(=O)c3ccc(Cl)cc3)CC2)cc1[N+](=O)[O-],-46.1%
10,O=C(CSc1nnc(Cc2cccs2)n1Cc1ccco1)Nc1cccc(Cl)c1,-13.9%
11,O=C(c1cccc(COc2cccc3ccccc23)c1)N1CCCC1,-4.59%
12,O=C(c1ccc(F)cc1)N1CCN(c2cc(=O)[nH]nc2-c2ccccc2)CC1,-4.51%
13,COc1cc(CNC2CCCC2)cc(Cl)c1OCc1ccccc1F.Cl,-1.44%
14,Cc1ccc(C(=O)N2CCN(c3ccc(NC(=S)NC(=O)Cc4ccccc4)cc3)CC2)cc1,-17.1%
15,O=C(CSc1ncccn1)NCc1ccc2c(c1)OCO2,11.9%
16,COc1ccc(-n2nc(C(=O)NCC(=O)Nc3ccccn3)c3ccccc3c2=O)cc1,10.6%
17,COc1ccc(S(=O)(=O)N2CCN(c3nc(C)cc(C)n3)CC2)cc1,2.96%
18,CNC(=O)COc1coc(CN2CCN(Cc3ccccc3)CC2)cc1=O,1.83%
19,CCOC(=O)N1CCC(N2CCCC(C(=O)c3ccc4cc(OC)ccc4c3)C2)CC1 (stereo not drawn),-74.3%
20,COc1ccc(NS(=O)(=O)c2cc(NC(=O)c3ccc(=O)[nH]n3)ccc2N2CCOCC2)cc1,-23.2%
21,C=CCn1c(SCC(=O)N2CCOCC2)nc2c([nH]c3ccccc32)c1=O,-52.9%
22,COc1ccc(Nc2nc(N)nc(CSC(=S)N3CCN(C)CC3)n2)cc1,-12.5%
23,O=C(CSC1CC(=O)N(c2ccc(C(=O)O)cc2)C1=O)Nc1ccc2ccccc2c1 (stereo not drawn),15.8%

row,SMILES,"hERG current change (%, negative = inhibition) at 10uM"
1,O=S(=O)(NC1CCCC1)c1cccc(S(=O)(=O)N2CCC(n3nnc4ccccc43)CC2)c1,-26%
2,CCn1nc(C)cc1C(=O)N1CCCC(C(=O)c2ccccc2SC)C1 (stereo not drawn),-1.16%
3,CN1CCN(c2ccc(N)c(N3CCN(C)CC3)c2)CC1,13.4%
4,Cc1oc(-c2cccc(F)c2)nc1CN1CCCCC1CCn1cccn1 (stereo not drawn),-73.1%
5,Cc1c(NC(=O)C2Cc3ccccc3CN2C(=O)c2ccco2)c(=O)n(-c2ccccc2)n1C (stereo not drawn),-13.7%
6,O=c1c2ccccc2c2ccccc2c(=O)n1Cc1ccco1,3.47%
7,C(=N\Nc1nncc2ccccc12)/c1ccccc1,1.52%
8,Cl.O=C1C2CCCN2C(=O)N1CCCN1CCN(c2cccc(Br)c2)CC1 (stereo not drawn),-9.07%
9,CC1CCN(C(=O)C(Cc2ccccc2)NS(=O)(=O)c2ccc3c(c2)oc(=O)n3C)CC1 (stereo not drawn),-2.38%
10,O=c1cc(-c2ccccc2)[nH]n1-c1nc2ccccc2s1,14.2%
11,COc1ccc(C(C)(C)C)cc1NC(=O)CN1C(=O)C(=O)N(Cc2ccco2)C1=O,2.86%
12,Fc1ccc(-n2cc(CNCCc3ccccn3)c(-c3ccccc3Cl)n2)cc1,-89.9%
13,O=Cc1cccc(Oc2ccc([N+](=O)[O-])cc2[N+](=O)[O-])c1,-55%
14,O=C(CN1C(=O)NC2(CCCC2)C1=O)N1CCN(C(=O)c2ccco2)CC1,4.41%
15,CN(CCOc1ccc(Cl)cc1)C(=O)c1cc([N+](=O)[O-])ccc1N1CCOCC1,-66.7%
16,CCOC(=O)C1(Cc2cccc(OC)c2)CCN(Cc2cccn2-c2nccs2)CC1,-72%
17,CCCCn1c(=O)c(F)cn(Cc2ccc(OC)c([N+](=O)[O-])c2)c1=O,-25.2%
18,CC(=O)Nc1ccc2c(c1)N(S(=O)(=O)c1cccs1)CCC2,-3.79%
19,Cc1ccc(OCCNC(=O)C2CC(=O)N(c3ccc(C)cc3)C2)cc1 (stereo not drawn),-4.5%
20,C=CCn1c(SCC(=O)N2CCCCCC2)nc2ccccc2c1=O,-59.2%
21,O=C(c1cc2sccc2n1Cc1ccccc1)N1CCc2ccccc21,-2.82%
22,COc1cc(OC)c2c(C)cc(=O)oc2c1C(CCN1CCOCC1)c1ccc2c(c1)OCO2 (stereo not drawn),-68.4%
23,O=C(Nc1cccnc1)c1cc([N+](=O)[O-])ccc1Cl,-0.51%

row,SMILES,"hERG current change (%, negative = inhibition) at 10uM"
1,Cn1c(SCC(=O)NNC(=O)c2ccccc2O)nnc1-c1ccccc1,18%
2,COc1ccc(N2CC(NC(=O)N3CCN(C(=O)c4ccco4)CC3)CC2=O)cc1OC (stereo not drawn),5.5%
3,Cc1cccc(C(=O)N2CCCC(c3nc(-c4ccc(C)o4)no3)C2)c1 (stereo not drawn),-27.7%
4,Cc1ccccc1Cn1cc(S(=O)(=O)c2ccc(C(C)C)cc2)c(=O)c2cc3c(cc21)OCO3,-20.2%
5,O=C(CCCn1cc([N+](=O)[O-])cn1)Nc1ccc2c(c1)OCO2,4.52%
6,CC(=O)Nc1ccc(SCCC2CCCCN2C)cc1 (stereo not drawn),7.77%
7,Cc1c(C(=O)N2CC(C)OC(C)C2)sc2nc(-c3ccccc3)cn12 (stereo not drawn),-15.2%
8,CC1=C(C(=O)N2CCCC(CCC(=O)NCc3ccc(F)c(F)c3)C2)OCCO1 (stereo not drawn),3.36%
9,COc1ccc(-c2noc(CCC(=O)Nc3cc(OC)ccc3OC)n2)cc1,-14.7%
10,Cc1nc(C)n(C(C)CNS(=O)(=O)c2ccc(Cl)cc2)n1 (stereo not drawn),13.9%
11,Cc1nnc(SCC(=O)NC2CCCCCC2)n1C,23.4%
12,CC(c1c(O)c2ccccc2[nH]c1=O)C1(C)CCC(O)C(C)(C)O1 (stereo not drawn),-2.48%
13,N#Cc1ccc(S(=O)(=O)N2CCCN(c3nc4ccc(Cl)cc4s3)CC2)cc1,-70.3%
14,COc1ccc(CN2CCN(Cc3ccc(C)cc3)CC2)c(OC)c1.O=C(O)C(=O)O,-70.3%
15,O=C(CN1CCN(C(=O)c2c(F)cccc2F)CC1)Nc1ccccc1F,-11.3%
16,Cc1onc(-c2ccccc2)c1-c1nnc(CN2CCN(S(=O)(=O)c3ccccc3F)CC2)o1,-28.4%
17,CCC(CO)NS(=O)(=O)c1cc(-c2nn(C)c(=O)c3ccccc23)ccc1C (stereo not drawn),-3.69%
18,CN1C(=O)Cc2cc(S(=O)(=O)N3CCN(c4ccc(Cl)cc4)CC3)ccc21,-2.2%
19,CC(C)(C)NC(=O)NC(=O)COC(=O)c1cccc(F)c1,-1.01%
20,CC(=O)Nc1ccc(NCc2cccs2)cc1,6.07%
21,O=C(C[n+]1cccc2ccccc21)c1ccccc1.[Br-],-1.84%

# Reference: PMC4336329 (PLoS ONE, 2015)
